Measured values as given in the supplement of paper PMC6555819.

Columns and labels:
Assay in all cases: PBM binding z-score (relative to random genomic background probes); higher = stronger binding; sequences stand for … in GC…GCGATTGACAGCGTAGAATGAAGG
[1] = tested on: PPARg:RXRa DBDmut IVT, anti-RXR (DBD mutation: RXRa K156A/R161A, NR concentration 270 nM, RXRa partner concentration 90 nM)
How it was run: (§1)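 Probes were double-stranded and carried 34-nt variable regions with direct-repeat seeds, single-nucleotide variants, half-site ablations and random human genomic background sequences, printed on custom Agilent 4×180K protein-binding microarrays. Arrays were incubated 1 h with ligand-free nuclear receptor dimers in PBS pH 7.4, 2% milk, 0.02% Triton X-100, 1 mM DTT, 0.2 mg/mL BSA and 0.4 mg/ml salmon testes DNA. Antibodies against each partner (one per run) detected binding, and scanned fluorescence was regression-normalized. Binding z-scores use the random background probes as reference.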

[2] = tested on: PPARg:RXRa IVT, anti-PPARg (NR concentration 270 nM, RXRa partner concentration 90 nM)
How it was run: as §1

[3] = tested on: PPARg DBDmut:RXRa IVT, anti-PPARg (DBD mutation: PPARg1 K132A/R137A, NR concentration 270 nM, RXRa partner concentration 90 nM)
How it was run: as §1

[4] = tested on: PPARg DBDmut IVT, anti-PPARg (DBD mutation: PPARg1 K132A/R137A, NR concentration 270 nM)
How it was run: as §1

[5] = tested on: PPARg homodimer (NR concentration 180 nM)
How it was run: as §1

[6] = tested on: PXR:RXRa (NR concentration 270 nM, RXRa partner concentration 90 nM)
How it was run: as §1

[7] = tested on: PXR homodimer (NR concentration 270 nM)
How it was run: as §1

[8] = tested on: RARa:RXR (NR concentration 270 nM, RXRa partner concentration 90 nM)
How it was run: as §1

[9] = tested on: RARa homodimer (NR concentration 270 nM)
How it was run: as §1

[10] = tested on: RARb:RXRa (NR concentration 270 nM, RXRa partner concentration 90 nM)
How it was run: as §1

[11] = tested on: RARb homodimer (NR concentration 270 nM)
How it was run: as §1

[12] = tested on: RARg:RXRa (NR concentration 270 nM, RXRa partner concentration 90 nM)
How it was run: as §1

[13] = tested on: RARg homodimer (NR concentration 270 nM)
How it was run: as §1

[14] = tested on: RXRa DBDmut IVT, anti-RXR (DBD mutation: RXRa K156A/R161A, NR concentration 90 nM)
How it was run: as §1

[15] = tested on: RXRa homodimer (NR concentration 180 nM)
How it was run: as §1

[16] = tested on: THRa:RXRa (NR concentration 90 nM, RXRa partner concentration 90 nM)
How it was run: as §1

[17] = tested on: THRa homodimer (NR concentration 90 nM)
How it was run: as §1

[18] = tested on: VDR homodimer (NR concentration 270 nM)
How it was run: as §1

Row | Sequence | PBM binding z-score [1] | PBM binding z-score [2] | PBM binding z-score [3] | PBM binding z-score [4] | PBM binding z-score [5] | PBM binding z-score [6] | PBM binding z-score [7] | PBM binding z-score [8] | PBM binding z-score [9] | PBM binding z-score [10] | PBM binding z-score [11] | PBM binding z-score [12] | PBM binding z-score [13] | PBM binding z-score [14] | PBM binding z-score [15] | PBM binding z-score [16] | PBM binding z-score [17] | PBM binding z-score [18]
1 | TAGCCTAGGTCAGGCGGGCCAGTATAGTGTCGGC | 0.604 | 1.7 | -0.617 | -0.515 | -0.227 | 0.158 | -0.632 | 0.923 | -0.619 | 3.16 | 2.21 | 2.75 | 3.45 | -1.1 | 1.3 | 1.86 | -0.0587 | -0.674
2 | CCTTACGAGTCACGAGGTTATAGCACGACGAGCG | 0.274 | 0.318 | 0.557 | 0.13 | 1.26 | 1.25 | 0.811 | 1.79 | 1.56 | 0.971 | 1.11 | 1.27 | 1.04 | 0.554 | 1.8 | 1.9 | 1.19 | 1.26
3 | GCTAGGAGGACAAGGTCAGAGCTTTGTCCGTAGA | 1.13 | 1.17 | -0.92 | -1.52 | 0.32 | 1.57 | -0.305 | 1.89 | -1.07 | 3.41 | 3.1 | 3 | 3.49 | 0.861 | 2.29 | 2.83 | 1.21 | 0.639
4 | AGAATGAGGTTAAGATCGGGGAAACAGAATACAT | 3.24 | 2.85 | 1.19 | 0.972 | 1.09 | 0.98 | 0.624 | 1.93 | 0.617 | 1.95 | 0.944 | 2.19 | 1.53 | 1.28 | 2.25 | 2.54 | 0.927 | 0.542
5 | GCATATAGGTAATACAACGTGAAAGTCCGATTGT | 4.04 | 2.2 | 0.468 | 0.495 | -0.277 | -0.414 | -0.12 | -0.549 | 0.219 | -0.451 | -0.603 | 0.114 | 0.451 | 0.181 | 0.119 | -0.366 | -0.557 | -0.205
6 | CCTGCTATGTCAATGGTCAGCTAAAGCAGCTCGC | 0.388 | 0.02 | -1.09 | -1.11 | -0.369 | -0.209 | -0.703 | -0.142 | -0.762 | 0.77 | 0.33 | 0.00581 | 0.0986 | 0.386 | -0.174 | -0.688 | -0.637 | -0.777
7 | ATCTCTAGGTAAAAGTTCCGTGAATCCCGAGGAT | 2.32 | 1.72 | 0.769 | 1.67 | 0.967 | -0.0655 | 0.269 | 0.0824 | 0.505 | 0.237 | -0.157 | 0.0505 | 0.279 | 0.162 | 0.162 | 0.383 | 0.302 | 0.13
8 | CGTCCAAGGTCAGAGAGGTCCGTGAATGCCGAGT | 2.12 | 2.18 | -0.282 | -0.705 | 1.61 | 3.03 | 1.11 | 2.98 | 0.291 | 4.67 | 3.81 | 4.45 | 5.28 | 2.56 | 3.48 | 3.5 | 1.77 | 2.04
9 | GCTAGTTGGTCGGTAAAAGGTCACACACCGGTCG | 0.248 | 3.4 | 0.279 | 0.356 | 3.46 | 4.78 | 1.24 | 5.17 | 1.42 | 4.08 | 4.97 | 5.3 | 4.72 | 0.311 | 5.42 | 3.47 | 1.92 | 1.59
10 | CCTAGTTGGTCAGGAGGTCACTCACCGGATATGA | 1.33 | 2.97 | 0.254 | 0.0226 | 3.04 | 3.74 | 0.903 | 3.94 | 2.42 | 3.41 | 3.92 | 4.48 | 3.73 | 0.697 | 3.58 | 3.17 | 2.09 | 2.45
11 | AATACAGTGTCATCGTAGGCCAGAGTACGCACAG | 0.125 | 1.2 | 1.33 | -0.183 | -0.106 | 0.441 | -0.156 | 0.969 | 0.337 | 1.21 | 0.72 | 0.907 | 1.24 | 0.561 | 0.84 | 1.81 | -0.754 | 0.395
12 | TCTAGCAGGCGAGAGGGTCACTCAAGAGGTACGG | 0.656 | -0.139 | -0.781 | -0.425 | 0.125 | 1.47 | -0.472 | 2.24 | -0.11 | 1.81 | 2.17 | 2.04 | 1.83 | -0.024 | 2.15 | 1.52 | -0.333 | 0.103
13 | CTACCAAGGTGAACAAGGTCATTGATTACTATTC | 3.07 | 4.07 | 0.536 | 0.17 | 2.29 | 4.92 | 6.61 | 4.44 | 1.19 | 3.53 | 3.82 | 3.75 | 3.4 | 2.28 | 4.27 | 4.18 | 3.41 | 4.4
14 | TCCTATAGGTAAATGCTAGGTGAAAGTCCGATCT | 2.2 | 1.3 | 0.193 | 0.879 | -0.495 | 0.0422 | -0.266 | 0.694 | 0.208 | 0.523 | 0.372 | 0.374 | 0.00496 | 1.14 | 0.554 | 1.55 | 0.305 | -0.299
15 | CCTACTGGACCAAAAAGGTCATTGATGCCGATAA | 1.82 | 2.46 | -0.0112 | -0.226 | 4.04 | 4.77 | 2.35 | 5.09 | 3.15 | 3.96 | 4.26 | 4.54 | 4.04 | 1.08 | 5.04 | 3.33 | 1.43 | 3.2
16 | GCTAGTTGGTCAGTAAACGGTCACACACCGGTCG | 0.107 | 0.661 | 0.0589 | -0.0564 | 0.967 | 0.0338 | 0.06 | 0.591 | 0.301 | 1.76 | 2.63 | 1.5 | 1.33 | -0.0327 | 0.347 | 0.155 | -0.176 | -0.361
